Results: PubChem BioAssay
Calls of active or inactive are those of the source. Unless noted, no rule for the calls is given here.

Legend:
[1] = tested on: Wnt5a (protein binding on small-molecule microarray); test: Wnt5a binders on small-molecule microarray, primary screen, biophysical, 635/667 nm fluorescence (AID 1142); details: 635 nm fluorescence, higher = more signal;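 also: fluorescence read at 667 nm with signal to noise per printed feature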
[2] = cell viability in Huh7 cells, primary screen, cytotoxicity control for HCV replication inhibitor project, CellTiter-Glo luminescence, basal, 48 h (AID 1143); details: Huh7 HCV replicon, higher = more signal, called active from +8 up or from −8 down;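 also: Huh7 hepatoma cells carrying a hepatitis C replication reporter with no stimulus; test concentration not given here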
[3] = P. aeruginosa biofilm formation inhibitors, primary screen, PAO1 strain, BacTiter-Glo luminescence, LB-PBS (AID 1144); details: 12 h, higher = more signal
[4] = CREB reporter modulators without forskolin, primary screen, cell-based, PC12, CRE-LacZ reporter, unstimulated (AID 1145); details: no forskolin, luminescence, 4.5 h, higher = more signal, called active from +8 up or from −8 down
[5] = CREB reporter modulators under forskolin, primary screen, cell-based, PC12, CRE-LacZ reporter, forskolin-stimulated (AID 1146); details: luminescence, 4.5 h, higher = more signal, called active from +8 up or from −8 down;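 also: PC12 cells with 6xCRE LacZ reporter stimulated by forskolin 10 µM; beta-galactosidase reporter signal reflecting CREB driven transcription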
[6] = biological target: Streptavidin (Streptomyces avidinii) (UniProt P22629); test: streptavidin binders on small-molecule microarray, primary screen, artefact control for SMM compound annotation, biophysical, 635/667 nm fluorescence (AID 1147); details: streptavidin binding, higher = more signal;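 also: signal reflects streptavidin binding to arrayed compounds as a control protein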
Chain of Streptavidin (Streptomyces avidinii) (P22629 whole entry, looked up): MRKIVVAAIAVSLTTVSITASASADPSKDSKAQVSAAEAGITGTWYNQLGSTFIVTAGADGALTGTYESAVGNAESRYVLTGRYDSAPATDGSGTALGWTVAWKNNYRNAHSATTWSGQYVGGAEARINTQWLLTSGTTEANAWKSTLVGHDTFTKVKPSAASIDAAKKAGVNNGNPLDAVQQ

[7] = small-molecule binders of probe aInhba, primary screen, biochemical, small-molecule microarray, 635/667 nm fluorescence (AID 1148); details: higher = more signal;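 also: score merges 667nm spot fluorescence with signal-to-noise for antibody binding to printed compounds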
[8] = biological target: Torsin-1A (Homo sapiens) (UniProt O14656); test: torsin A binders from cell lysate, primary screen, small-molecule microarray, wild-type, 635/667 nm (AID 1149); details: COS7 hTOR1A-WT lysate, 635 nm fluorescence, higher = more signal
Chain of Torsin-1A (Homo sapiens) (O14656 whole entry, looked up): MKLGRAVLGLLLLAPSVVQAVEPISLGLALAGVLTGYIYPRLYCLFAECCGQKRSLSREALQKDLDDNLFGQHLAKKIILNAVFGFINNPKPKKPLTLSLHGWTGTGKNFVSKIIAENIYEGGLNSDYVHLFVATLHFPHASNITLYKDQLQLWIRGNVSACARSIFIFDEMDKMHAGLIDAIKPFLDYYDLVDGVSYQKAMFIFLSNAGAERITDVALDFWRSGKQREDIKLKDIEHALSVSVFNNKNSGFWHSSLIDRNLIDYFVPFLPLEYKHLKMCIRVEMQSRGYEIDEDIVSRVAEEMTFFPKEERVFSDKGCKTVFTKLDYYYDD

[9] = biological target: Torsin-1A (Homo sapiens) (UniProt O14656); test: small-molecule binders of mutant TOR1A in lysate, primary screen, cell lysate, small-molecule microarray, COS7 lysate, 635/667 nm fluorescence (AID 1150); details: COS7 hTOR1A mutant lysate, 635 nm fluorescence, higher = more signal;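 also: score pools 667 nm emission and signal to noise measuring lysate protein binding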
[10] = tested on: Sonic hedgehog protein (Shh); test: small-molecule binders of Shh protein, primary screen, biochemical, small-molecule microarray, 635/667 nm fluorescence (AID 1151); details: small-molecule microarray binding, 635 nm fluorescence; higher = more signal;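 also: Shh protein binding to compounds spotted on small-molecule microarray slides; score combines spot fluorescence intensity with signal-to-noise across triplicate slides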
[11] = E. coli DRC41 culture turbidity changes, primary screen, E. coli filamentation inducer project, strain DRC41, OD650, 48 h (AID 1152);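 also: E. coli MC1000 strain DRC41 lacking acrAB efflux pump and sulA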; details: E. coli DRC41 (acrAB sulA), higher = more signal, called active from +8 up or from −8 down
[12] = small-molecule binders of probe aLefty1, primary screen, biochemical, small-molecule microarray, 635/667 nm fluorescence (AID 1153); details: higher = more signal;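 also: score merges spot fluorescence with signal-to-noise ratio from the scanned slide images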
[13] = PSAC antagonists in infected red cells, primary screen, cell-based, P. falciparum Indochina, OD700, 1 h (AID 1154); details: P. falciparum Indochina infected RBC osmotic lysis, higher = more signal, called active from +8 up or from −8 down
[14] = PSAC antagonists in infected red cells, primary screen, cell-based, P. falciparum Indochina, OD700, 2 h (AID 1155);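 also: lysis reports solute entry through the parasite surface anion channel PSAC; channel blockers reduce lysis of infected cells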; details: P. falciparum Indochina infected erythrocytes, osmotic lysis OD700; higher = more signal, called active from +8 up or from −8 down
[15] = osmotic lysis modulators in infected erythrocytes, primary screen, PSAC antagonist project, cell-based, P. falciparum Indochina, OD700, 3 h (AID 1156); details: higher = more signal, called active from +8 up or from −8 down
[16] = PSAC antagonists in infected red cells, primary screen, cell-based, P. falciparum Indochina, OD700, 18 h (AID 1157); details: P. falciparum Indochina infected erythrocytes, osmotic lysis OD700, 18 h; higher = more signal, called active from +8 up or from −8 down
[17] = modulators of S6 phosphorylation in cells, primary screen, cell-based, A549, cytoblot, luminescence, serum-stimulated (AID 1158); details: A549 phospho-S6 cytoblot, 5 h, higher = more signal;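 also: serum-stimulated A549 lung adenocarcinoma cells; signal is phosphorylated S6 detected by cytoblot immunostaining with HRP secondary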
[18] = biological target: NADPH oxidase 2 (Homo sapiens) (UniProt P04839); test: NOX2-dependent H2O2 signal modulators, primary screen, NOX inhibitor project, cell-based, HEK293-NOX2, PMA-stimulated, Amplex Red fluorescence (AID 1159); details: 45 min, higher = more signal, called active from +8 up or from −8 down; also: test concentration not given here
Chain of NADPH oxidase 2 (Homo sapiens) (P04839 whole entry, looked up): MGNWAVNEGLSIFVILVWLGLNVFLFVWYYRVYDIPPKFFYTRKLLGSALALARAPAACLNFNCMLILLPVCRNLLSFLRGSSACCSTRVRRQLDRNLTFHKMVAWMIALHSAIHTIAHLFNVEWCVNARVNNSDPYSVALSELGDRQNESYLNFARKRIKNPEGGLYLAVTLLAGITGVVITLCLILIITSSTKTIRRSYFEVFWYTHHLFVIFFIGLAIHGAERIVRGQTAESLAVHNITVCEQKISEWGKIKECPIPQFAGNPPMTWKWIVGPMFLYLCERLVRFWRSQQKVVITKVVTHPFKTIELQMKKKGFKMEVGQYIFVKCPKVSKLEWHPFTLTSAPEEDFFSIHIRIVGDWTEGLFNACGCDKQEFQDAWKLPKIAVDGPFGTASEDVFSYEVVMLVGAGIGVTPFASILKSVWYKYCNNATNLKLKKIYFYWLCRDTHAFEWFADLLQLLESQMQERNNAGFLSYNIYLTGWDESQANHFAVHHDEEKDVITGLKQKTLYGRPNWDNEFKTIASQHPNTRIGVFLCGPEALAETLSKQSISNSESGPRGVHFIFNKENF

[19] = biological target: NADPH oxidase 4 (Homo sapiens) (UniProt Q9NPH5); test: NOX4-dependent H2O2 signal modulators, primary screen, NOX inhibitor project, cell-based, HEK293-NOX4, tetracycline-induced, Amplex Red fluorescence (AID 1160); details: 45 min, higher = more signal, called active from +8 up or from −8 down
Chain of NADPH oxidase 4 (Homo sapiens) (Q9NPH5 whole entry, looked up): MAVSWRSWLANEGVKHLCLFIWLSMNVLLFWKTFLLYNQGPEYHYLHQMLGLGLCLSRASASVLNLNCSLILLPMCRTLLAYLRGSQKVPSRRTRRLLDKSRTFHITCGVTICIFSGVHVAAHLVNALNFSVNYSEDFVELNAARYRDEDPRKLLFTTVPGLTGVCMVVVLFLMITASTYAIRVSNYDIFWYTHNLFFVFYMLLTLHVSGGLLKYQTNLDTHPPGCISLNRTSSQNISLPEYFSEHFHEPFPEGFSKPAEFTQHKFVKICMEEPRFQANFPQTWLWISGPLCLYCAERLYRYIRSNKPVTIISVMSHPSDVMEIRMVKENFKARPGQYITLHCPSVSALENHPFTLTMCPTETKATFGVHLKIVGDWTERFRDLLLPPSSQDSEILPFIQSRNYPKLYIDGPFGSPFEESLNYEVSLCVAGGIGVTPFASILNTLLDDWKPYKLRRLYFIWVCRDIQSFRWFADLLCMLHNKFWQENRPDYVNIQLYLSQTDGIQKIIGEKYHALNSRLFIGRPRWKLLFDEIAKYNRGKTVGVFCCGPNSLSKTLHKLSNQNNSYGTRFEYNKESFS

[20] = biological target: NADPH oxidase 5 (Homo sapiens) (UniProt Q96PH1); test: NOX5-dependent H2O2 signal modulators, primary screen, NOX inhibitor project, cell-based, HEK293-NOX5, Amplex Red fluorescence (AID 1161); details: HEK293-NOX5, ionomycin, 45 min, higher = more signal
Chain of NADPH oxidase 5 (Homo sapiens) (Q96PH1 whole entry, looked up): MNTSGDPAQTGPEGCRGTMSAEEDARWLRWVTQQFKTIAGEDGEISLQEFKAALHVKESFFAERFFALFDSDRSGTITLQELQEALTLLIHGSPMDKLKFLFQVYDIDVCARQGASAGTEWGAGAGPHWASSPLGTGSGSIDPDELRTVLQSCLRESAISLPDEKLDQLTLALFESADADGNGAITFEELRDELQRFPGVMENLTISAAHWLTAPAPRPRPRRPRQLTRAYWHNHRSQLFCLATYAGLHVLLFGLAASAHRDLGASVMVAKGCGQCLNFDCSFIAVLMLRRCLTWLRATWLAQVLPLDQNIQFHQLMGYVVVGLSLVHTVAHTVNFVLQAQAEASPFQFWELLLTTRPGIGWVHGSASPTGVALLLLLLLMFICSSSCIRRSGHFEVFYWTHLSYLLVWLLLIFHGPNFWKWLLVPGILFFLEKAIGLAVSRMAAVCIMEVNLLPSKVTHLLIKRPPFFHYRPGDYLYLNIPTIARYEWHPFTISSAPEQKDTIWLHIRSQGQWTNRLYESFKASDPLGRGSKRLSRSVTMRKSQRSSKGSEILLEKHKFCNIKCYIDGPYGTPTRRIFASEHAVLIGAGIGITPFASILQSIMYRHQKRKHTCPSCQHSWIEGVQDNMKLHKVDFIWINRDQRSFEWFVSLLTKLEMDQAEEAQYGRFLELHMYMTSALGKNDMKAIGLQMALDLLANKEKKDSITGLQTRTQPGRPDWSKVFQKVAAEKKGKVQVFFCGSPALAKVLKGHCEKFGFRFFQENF

Structure (SMILES) | composite z-score [1] | z-score [2] | z-score [3] | z-score [4] | z-score [5] | composite z-score [6] | composite z-score [7] | composite z-score [8] | composite z-score [9] | composite z-score [10] | z-score [11] | composite z-score [12] | z-score [13] | z-score [14] | z-score [15] | z-score [16] | z-score [17] | z-score [18] | z-score [19] | z-score [20]
O=C(NCc1ccccc1)[C@@H]1c2ccccc2C(=O)N(Cc2cc(C(F)(F)F)cc(C(F)(F)F)c2)[C@H]1c1ccc(CO)cc1 | 0.145 | -1.69 (inactive) | -1.69 (inactive) | 0.0387 (inactive) | 0.119 (inactive) | 0.556 | -0.0405 | -0.137 | 0.759 | 1.93 | -0.0343 (inactive) | 0.0004 | 2.87 (inactive) | 0.55 (inactive) | 2.48 (inactive) | 0.352 (inactive) | -0.0959 | 0.736 (inactive) | 0.284 (inactive) | 1.52
C=C(COC)/C(=C/C[C@@H](OC(C)=O)c1ccccc1OCCO)c1cnc2ccccc2c1 | 0.3 | -2.52 (inactive) | 0.514 (inactive) | 8.98 (active) | 0.879 (inactive) | 0.219 | -0.0087 | 2.53 | 2.34 | 2.29 | -0.146 (inactive) | 0.267 | 28.1 (active) | 14.2 (active) | 1.56 (inactive) | 1.71 (inactive) | 0.413 | -1.22 (inactive) | -1.04 (inactive) | -0.792
COc1cc(CO)cc(I)c1O[C@H]1C=C(C(=O)NCCO)C[C@@H](NC2CCCCCC2)[C@@H]1O | 0.29 | -1.65 (inactive) | 0.0741 (inactive) | 5.46 (inactive) | 0.0453 (inactive) | -0.0211 | -0.0115 | 0.0076 | 0.243 | 1.3 | 0.818 (inactive) | 0.0313 | 10.1 (active) | 1.55 (inactive) | 3.68 (inactive) | 1.09 (inactive) | 0.565 | 0.287 (inactive) | -0.789 (inactive) | -0.579
CC(C)OC(=O)CC(=O)CC(O)c1cccc([N+](=O)[O-])c1 (stereo not given) | 0.457 | -3.92 (inactive) | -2.34 (inactive) | -0.676 (inactive) | -0.185 (inactive) | 1.14 | -0.0221 | -0.324 | 2.75 | -0.352 | 1.27 (inactive) | 0.318 | 3.27 (inactive) | 0.79 (inactive) | -1.39 (inactive) | -0.295 (inactive) | 2.1 | -0.068 (inactive) | 0.147 (inactive) | 0.435
COCCOC(=O)N1C(=O)[C@@]2(c3cc(C#CCC(C(=O)OC)C(=O)OC)ccc31)[C@H](C(=O)Nc1nc3ccccc3s1)[C@H]1C(=O)O[C@H](c3ccccc3)[C@H](c3ccccc3)N1[C@@H]2c1ccc(O)cc1 | 0.624 | -0.869 (inactive) | 0.446 (inactive) | -1.14 (inactive) | 0.316 (inactive) | 1.27 | 0.326 | 0.391 | 0.0756 | 1.84 | 0.0976 (inactive) | 0.786 | 1.3 (inactive) | 0.575 (inactive) | -0.0813 (inactive) | 0.751 (inactive) | -0.0525 | 1.59 (inactive) | -1.11 (inactive) | 0.755
CC(C)=C1C(=O)C(c2ccccc2)=C2CN3C(=O)N(CCc4ccccc4)C(=O)[C@]3(C)[C@H]21 | -0.0006 | -2.42 (inactive) | 0.64 (inactive) | 0.0177 (inactive) | 0.839 (inactive) | 0.509 | -0.016 | -0.656 | -0.124 | -0.223 | -2.52 (inactive) | 0.298 | 28.2 (active) | 24.2 (active) | 1.63 (inactive) | 1.62 (inactive) | -0.832 | -1.16 (inactive) | -1.55 (inactive) | -0.718
COc1cc(CO)cc(I)c1O[C@H]1C=C(C(=O)NCCO)C[C@@H]2O[C@H]12 | 0.815 | -4.18 (inactive) | -0.583 (inactive) | 3.65 (inactive) | 3.07 (inactive) | 0.717 | -0.0589 | 1.58 | 0.125 | 1.59 | -0.211 (inactive) | 0.369 | 11.1 (active) | 3.45 (inactive) | 2.06 (inactive) | 2 (inactive) | 0.179 | 1.46 (inactive) | -0.691 (inactive) | -6.01
O=C1C[C@@](C(=O)O)(c2ccc([N+](=O)[O-])cc2)[C@@H](c2ccc(CO)cc2)N1C1CCCCC1 | 0.239 | -3.27 (inactive) | 0.381 (inactive) | -0.179 (inactive) | -0.337 (inactive) | 0.856 | -0.0645 | 0.298 | 0.371 | 0.478 | -0.485 (inactive) | 0.0984 | 5.95 (inactive) | 0.732 (inactive) | 2.38 (inactive) | 0.646 (inactive) | 0.197 | -0.127 (inactive) | -1.27 (inactive) | 0.369
CC(C)(C)OC(=O)CC[C@]1(C(=O)NCC(O)CO)N=C(c2ccc(OCCCO)cc2)O[C@H]1c1ccccc1N=[N+]=[N-] (stereo not given in full) | 0.112 | -1.01 (inactive) | -0.00253 (inactive) | -0.0808 (inactive) | -1.48 (inactive) | 1.38 | 0.32 | 0.172 | 0.565 | 0.0555 | 0.618 (inactive) | 0.215 | 29.9 (active) | 27.1 (active) | 1.38 (inactive) | 6.1 (inactive) | -0.465 | -3.04 (inactive) | 1.04 (inactive) | -1.68
